# An excerpt weighted towards active compounds, which were near 2% of everything screened.
# CHT PAM: human CHT allosteric activation; CHT-expressing cells, membrane potential dye, choline EC20; active compounds read high; LV-AA mutant CHT in HEK293 cells; B-score at 10 µM; actives 0.49% (n = 310,000); AID 488977;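 active = initial fluorescence not abnormally high and integrated response B-score, plate-corrected, over 3 SD above library mean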
# Target sequence (Q9GZV3 whole entry, looked up): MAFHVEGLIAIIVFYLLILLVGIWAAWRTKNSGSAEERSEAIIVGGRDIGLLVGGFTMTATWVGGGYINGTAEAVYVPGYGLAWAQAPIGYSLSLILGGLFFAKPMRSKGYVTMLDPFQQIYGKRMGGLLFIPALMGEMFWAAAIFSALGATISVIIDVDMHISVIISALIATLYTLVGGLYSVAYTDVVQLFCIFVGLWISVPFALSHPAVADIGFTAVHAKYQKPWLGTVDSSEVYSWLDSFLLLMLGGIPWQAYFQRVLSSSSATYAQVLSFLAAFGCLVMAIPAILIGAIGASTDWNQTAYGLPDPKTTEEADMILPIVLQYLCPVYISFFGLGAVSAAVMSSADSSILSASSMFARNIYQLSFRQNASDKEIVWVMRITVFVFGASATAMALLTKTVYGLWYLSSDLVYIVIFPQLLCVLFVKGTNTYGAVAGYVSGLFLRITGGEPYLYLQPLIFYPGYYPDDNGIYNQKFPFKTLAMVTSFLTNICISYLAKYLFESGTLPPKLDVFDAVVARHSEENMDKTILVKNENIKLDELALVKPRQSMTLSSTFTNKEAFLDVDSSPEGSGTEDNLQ
# PGE2 EP2 inh: inhibitors of human EP2 prostaglandin E2 receptor. actives 0.52% (n = 260,000). inhibition, % at 25 µM. P43116. C6 glioma cells expressing human EP2, cAMP TR-FRET; cells stimulated with saturating PGE2;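 active = percent inhibition above 40 after rounding to a whole number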;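 note: rat C6 glioma host cells with rolipram phosphodiesterase inhibitor present; the protocol text gives 20 µM as final concentration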
# CHT inh: inhibits the human high affinity choline transporter. Q9GZV3. CHT-expressing cells, membrane potential dye, choline response; active compounds read low. B-score at 10 µM. actives 0.86% (n = 310,000). AID 488975;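 active = B-score over 3 SD under the library average, and starting fluorescence ratio not unusually high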;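 note: choline stimulus applied at its EC90 after an EC20 pre-addition; B-score computed on integrated fluorescence ratio after choline addition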
# EP2 modulator: modulators of human EP2 prostaglandin E2 receptor; P43116; EP2-expressing cells, cAMP HTRF FRET, PGE2 co-stimulation; induction, % at 25 µM; actives 0.83% (n = 260,000); AID 940;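 active = compounds whose cAMP rise, as percent of the full-agonist control response, exceeds 60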;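 note: rat C6 glioma line stably carrying human EP2 under a CMV promoter; the protocol text gives 20 µM as final concentration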
# CHT block conf: confirmation of human choline transporter CHT inhibitors | shares compounds with CHT inh | CHT-expressing cells, choline membrane potential dye; LV-to-AA substituted CHT, HEK293 cells | CHT activity remaining % of control (active compounds read low), % at 10 µM | actives 70% (n = 2,400) | AID 493221;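 active = choline transporter activity left, mean of duplicates at 10 µM, below buffer-only control mean minus 3 SD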;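 note: depolarization triggered by choline at its EC90 following an EC20 pre-addition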
# HEK293 MPD ctr: counter-screen for CHT inhibitors: effect in parental HEK293 cells; membrane potential ratio readout (active if shifted either direction beyond buffer ±3SD; no single direction) at 10 µM; shares compounds with CHT inh; membrane potential dye, choline response; active = decrease or increase beyond buffer ±3SD; actives 4% (n = 2,400);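 note: parental cells lack the transporter so any hit is non-specific; ratio is peak minus trough fluorescence over baseline after EC90 choline challenge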
# Hits are given with their value; – = inactive; · = no result shown.
SMILES,CHT PAM,PGE2 EP2 inh,CHT inh,EP2 modulator,CHT block conf,HEK293 MPD ctr
COc1cc(C(CCN2CCCCC2)c2c(OC)cc(OC)c3c(-c4ccccc4)cc(=O)oc23)cc(OC)c1OC (stereo unspecified),–,–,-8.05,–,44.2%,–
CCOC(=O)C(C)(C)N(Cc1cccc(C)c1)S(=O)(=O)c1cccc([N+](=O)[O-])c1,–,–,–,–,·,·
CCOC(=O)N1CCC(=NNc2ccnc3cc(Cl)ccc23)CC1,–,–,–,–,·,·
CCn1c(CN2CCN(C)CC2)nc2ccccc2c1=O,·,–,·,–,·,·
Cc1cc2cc(C(c3nnnn3C3CCCC3)N3CCc4ccccc43)c(=O)[nH]c2cc1C (stereo unspecified),·,–,·,–,·,·
CCn1cc(CNC(=O)c2cnn3c(C(F)F)cc(-c4ccc(C)cc4)nc23)cn1,·,–,·,–,·,·
Cn1c(=O)c2[nH]c(CCCCC(=O)O)nc2n(C)c1=O,·,–,·,–,·,·
Cn1c(=O)[nH]c(=O)c2c1nc(Nc1ccccc1)n2CCO,·,–,·,–,·,·
CCC(c1nnnn1C(C)(C)CC)N(Cc1ccc(F)cc1)Cc1cc2c(C)cc(C)cc2[nH]c1=O (stereo unspecified),·,–,·,–,·,·
CCOC(=O)c1c(CSc2ccccc2)n(C)c2ccc(O)c(CN3CCN(C)CC3)c12,–,–,-7.6,–,31%,–
O=C(Cn1c2ccccc2n2c(SCC(=O)N3CCc4ccccc43)nnc12)N1CCCC1,·,–,·,–,·,·
CCOC(=O)CSc1nnc2c3ccccc3nc(C(C)(C)C)n12,·,–,·,–,·,·
CC(C)n1c(=S)[nH]c2cc(Cl)ccc21,–,–,-6.9,–,52%,–
CC(C)Oc1cccc(C(=O)C2CCCN(Cc3cccn3-c3ccccn3)C2)c1 (stereo unspecified),–,–,–,–,·,·
O=C(COc1ccc(Cl)cc1)Nc1nncs1,·,–,·,–,·,·
CC(=C\c1ccccc1)/C=C1/SC(=S)N(CCC(=O)O)C1=O,–,·,–,·,·,·
CCC[N+]1(C)CCc2cc(OC)c(OC)cc2C1Cc1ccc(OC)c(OC)c1 (stereo unspecified),·,–,·,–,·,·
Cc1cccn2cc(Cn3ccccc3=O)nc12,·,–,·,–,·,·
CCc1nnc(NS(=O)(=O)c2ccc(NC(=O)c3cccc(Br)c3)cc2)s1,–,·,-7.04,·,47.7%,–
Cc1cc(SCC(=O)c2cccs2)nc2c(C)cccc12,–,·,–,–,·,·
O=c1cc(-c2ccccc2)nc2c(-c3ccccc3)c(C(F)(F)F)[nH]n12,–,–,-5.73,–,68.8%,–
O=C(c1cc2sccc2n1Cc1ccccc1)N1CCCCC1,·,–,·,–,·,·
O=C(Nc1ccc(Cl)cn1)C1CCCN(c2ncnc3c2nc2n3CCCCC2)C1 (stereo unspecified),–,·,-6,·,31.8%,–
Cc1ccc(CSc2nnc(C)c(=O)[nH]2)cc1,–,–,-7.9,–,–,–
COc1ccc(OC)c(-c2c3c([nH]c(=S)c2C#N)CCCC3)c1,–,–,–,–,·,·
SMILES,CHT PAM,PGE2 EP2 inh,CHT inh,EP2 modulator,CHT block conf,HEK293 MPD ctr
Cn1c(=O)c2cc(S(=O)(=O)NCC3CC4CCC3C4)ccc2n(C)c1=O (stereo unspecified),·,–,·,–,·,·
CCCOc1ccc(C(CC(=O)O)NC(=O)c2sc3ccccc3c2Cl)cc1 (stereo unspecified),–,–,-6.81,–,24.8%,–
O=C(NCc1cn2ccsc2n1)c1cccs1,–,–,-5.1,–,–,–
O=c1cc(CN2CCN(c3ccccc3O)CC2)nc2sccn12,–,–,-8.8,–,42%,–
CC(C)(C)NC(=O)CSc1nnc(-c2ccco2)n1Cc1ccco1,–,–,–,–,·,·
CCc1cc2c(N3CCN(Cc4nc5ccccc5[nH]4)CC3)ncnc2s1,·,–,·,–,·,·
O=C(NC(=S)NNC(=O)c1cccs1)c1ccccc1,–,·,–,·,·,·
CCOc1ccc(C(=O)Nc2nc(C)cc(C)n2)cc1OCC,·,–,·,–,·,·
COc1ccc(-c2nc3cnccn3c2NCC2CCCO2)c(OC)c1 (stereo unspecified),·,–,·,–,·,·
c1ccc2c(N3CCCCC3)nc(N3CCCCC3)nc2c1,–,·,–,–,·,·
Cc1ccc2c(c1)C1CN(C)CCC1N2C(=O)c1ccccc1NS(=O)(=O)c1ccc(F)cc1 (stereo unspecified),–,–,–,–,·,·
O=c1c2cc(Br)ccc2nc(-c2ccc(Cl)cc2)n1O,–,·,-6.12,·,41.2%,–
COc1ccccc1N1CCN(CC(O)c2ccc3c(c2)CCO3)CC1 (stereo unspecified),·,–,·,–,·,·
CNc1nc(-c2ccc3c(c2)CCN3C(=O)c2cccc(F)c2)cs1,–,–,-5.21,–,–,–
O=[N+]([O-])c1cc([N+](=O)[O-])c2cccnc2c1Oc1ccccc1O,–,–,-7,–,45%,–
CC(C)(C)NC(=O)NC(=O)CN1CCN(c2cccc(Cl)c2)CC1,–,–,-6.9,–,47%,–
COc1cc(C(CCN2CCCC(C)C2)c2c(OC)cc(OC)c3c(-c4ccccc4)cc(=O)oc23)cc(OC)c1OC (stereo unspecified),–,–,-8.68,–,22.1%,–
Cc1ccc(-c2nc3c(Cl)cc(Cl)cc3c(=O)n2O)cc1,–,·,-5.45,·,45.8%,–
CCOC(=O)C1=C(N)OC2=C(C(=O)CC(C)(C)C2)C1c1ccc(F)cc1 (stereo unspecified),·,–,·,–,·,·
Cc1ccc(C)c(OCC(=O)Nc2ccc(S(=O)(=O)Nc3ccccn3)cc2)c1C,–,–,-7.2,–,59.2%,–
Cc1ccc2c(c1)C1CN(C)CCC1N2C(=O)c1ccccc1NS(=O)(=O)c1cccc(C(F)(F)F)c1 (stereo unspecified),–,–,-6.92,–,36.9%,–
Cn1ccnc1C1(O)CCN(C(=O)c2ccc3c(c2)OCO3)CC1,·,·,·,–,·,·
COc1ccc(NC(=O)CSc2nnc(C)c(=O)[nH]2)c(OC)c1,·,–,·,–,·,·
CCN(CC(=O)NCc1ccc(F)cc1)C(=O)c1ccc(C(=O)c2ccccc2)cc1,–,·,-5.7,·,–,–
Cc1cccc(C(=O)NC(=S)NNC(=O)c2cccs2)c1,–,–,-10.1,–,35.6%,–
CC(C)c1nc(SCC(=O)Nc2ccc([N+](=O)[O-])cc2Br)n[nH]1,–,–,-5.85,–,–,–
CN(Cc1ccccc1)C(=O)COC(=O)COc1ccc(C#N)cc1,–,·,-5.3,·,65%,–

# Screening data deposited in PubChem BioAssay by several laboratories.
